This note sets out measurements from publication PMC7862700, “An all-to-all approach to the identification of sequence-specific readers for epigenetic DNA modifications on cytosine”.

Common to all, as to assay: DAPPL (digital affinity profiling via proximity ligation, sequencing); 10 mM Tris-HCl pH 7.5, 50 mM NaCl, 1 mM DTT, 4% glycerol, room temperature, 30 min; GST-TFs on glutathione beads, 16-mer random dsDNA library, 0.1% formaldehyde crosslink after washing; high values mean tight binding
Holding throughout (conditions): protein: recombinant; tags: N-terminal GST; dsDNA, one strand shown

One assay concerns the target T1, FLI1 (Homo sapiens, UniProt Q01543 1-452).
T1 sequence: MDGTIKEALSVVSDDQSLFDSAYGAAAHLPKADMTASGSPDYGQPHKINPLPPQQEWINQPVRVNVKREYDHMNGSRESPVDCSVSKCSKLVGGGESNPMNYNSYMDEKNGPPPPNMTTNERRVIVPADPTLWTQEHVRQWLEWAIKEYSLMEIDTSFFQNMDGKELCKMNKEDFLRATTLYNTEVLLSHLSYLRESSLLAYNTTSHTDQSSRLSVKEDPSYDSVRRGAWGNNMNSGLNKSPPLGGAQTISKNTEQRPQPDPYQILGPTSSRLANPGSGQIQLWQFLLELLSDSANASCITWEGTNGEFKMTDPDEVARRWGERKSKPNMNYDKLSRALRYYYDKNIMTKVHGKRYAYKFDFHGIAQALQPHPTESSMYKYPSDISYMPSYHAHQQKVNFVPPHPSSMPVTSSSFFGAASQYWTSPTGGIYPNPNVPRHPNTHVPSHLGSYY
In a few lines: (§1)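 Human transcription factors were made in yeast as GST fusions, captured on glutathione beads and barcoded with DNA. With a tag-only sample included, the pool was incubated with 200 nmole of a random double-stranded 16-mer DNA library in Tris/NaCl/DTT/glycerol buffer at room temperature for 30 min, then crosslinked with 0.1% formaldehyde after washing, ligated by proximity, amplified and sequenced. For binding signal, each hexamer's read frequency for a factor is divided by its frequency for the tag-only sample.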

The next assay deals with T2, ELK1 (Homo sapiens, UniProt P19419 1-428).
T2 sequence: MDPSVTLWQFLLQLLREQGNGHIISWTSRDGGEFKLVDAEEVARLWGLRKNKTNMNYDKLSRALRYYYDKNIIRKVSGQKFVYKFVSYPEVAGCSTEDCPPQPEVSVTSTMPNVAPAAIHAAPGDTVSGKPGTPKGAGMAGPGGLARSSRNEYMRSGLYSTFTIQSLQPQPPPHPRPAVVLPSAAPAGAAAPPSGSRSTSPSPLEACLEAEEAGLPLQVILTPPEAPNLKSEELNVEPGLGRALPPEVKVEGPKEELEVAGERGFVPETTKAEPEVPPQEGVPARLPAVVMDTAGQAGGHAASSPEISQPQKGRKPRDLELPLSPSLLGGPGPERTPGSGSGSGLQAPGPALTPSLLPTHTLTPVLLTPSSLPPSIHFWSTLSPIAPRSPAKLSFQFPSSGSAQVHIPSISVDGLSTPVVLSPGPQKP
In a few lines: as §1

In another assay the target is T3, GABPA (Homo sapiens, UniProt Q06546 1-454).
T3 sequence: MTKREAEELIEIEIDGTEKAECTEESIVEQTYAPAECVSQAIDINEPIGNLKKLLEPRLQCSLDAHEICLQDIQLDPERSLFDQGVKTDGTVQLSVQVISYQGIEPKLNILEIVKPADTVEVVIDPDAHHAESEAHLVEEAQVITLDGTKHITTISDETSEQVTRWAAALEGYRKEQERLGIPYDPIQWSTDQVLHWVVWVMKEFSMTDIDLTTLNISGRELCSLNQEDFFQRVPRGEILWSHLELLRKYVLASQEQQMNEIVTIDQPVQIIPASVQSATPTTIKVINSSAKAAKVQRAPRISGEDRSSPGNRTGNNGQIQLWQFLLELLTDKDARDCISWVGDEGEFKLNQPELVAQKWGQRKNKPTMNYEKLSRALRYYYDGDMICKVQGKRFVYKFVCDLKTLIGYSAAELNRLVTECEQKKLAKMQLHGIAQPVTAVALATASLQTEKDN
In a few lines:
as §1

The target in another assay is ELF1 (Homo sapiens, UniProt P32519 1-619). In outline: as §1
Chain of ELF1 (P32519 whole entry): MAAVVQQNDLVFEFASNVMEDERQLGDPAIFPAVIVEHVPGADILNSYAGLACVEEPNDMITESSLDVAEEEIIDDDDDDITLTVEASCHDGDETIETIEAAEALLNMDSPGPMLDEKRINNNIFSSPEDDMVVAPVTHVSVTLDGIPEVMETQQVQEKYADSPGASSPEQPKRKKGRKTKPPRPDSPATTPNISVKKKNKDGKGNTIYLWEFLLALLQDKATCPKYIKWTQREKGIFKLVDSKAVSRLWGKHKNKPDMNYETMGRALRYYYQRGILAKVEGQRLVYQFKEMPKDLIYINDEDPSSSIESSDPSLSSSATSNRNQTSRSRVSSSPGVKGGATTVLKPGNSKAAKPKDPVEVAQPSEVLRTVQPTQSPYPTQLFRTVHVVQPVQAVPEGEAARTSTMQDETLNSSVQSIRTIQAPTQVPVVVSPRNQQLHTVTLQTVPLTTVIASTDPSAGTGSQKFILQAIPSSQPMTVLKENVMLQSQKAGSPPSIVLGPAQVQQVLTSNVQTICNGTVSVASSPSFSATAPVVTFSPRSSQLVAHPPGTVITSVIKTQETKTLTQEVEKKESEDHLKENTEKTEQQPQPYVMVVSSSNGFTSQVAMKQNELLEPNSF
The next assay has as its target T4, EHF (Homo sapiens, UniProt Q9NZC4 1-300).
T4 sequence: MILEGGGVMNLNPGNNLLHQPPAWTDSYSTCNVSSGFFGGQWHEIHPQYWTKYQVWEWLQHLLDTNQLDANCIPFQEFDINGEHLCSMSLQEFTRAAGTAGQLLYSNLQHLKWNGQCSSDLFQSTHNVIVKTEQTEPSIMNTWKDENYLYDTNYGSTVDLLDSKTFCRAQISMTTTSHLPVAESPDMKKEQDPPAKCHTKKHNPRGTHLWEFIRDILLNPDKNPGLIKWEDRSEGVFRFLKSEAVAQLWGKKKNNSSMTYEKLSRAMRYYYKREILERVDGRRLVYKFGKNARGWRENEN
In a few lines: as §1

The target of the next assay is SPIB (Homo sapiens, UniProt Q01892 1-262). In outline: as §1
Chain of SPIB (Q01892 whole entry): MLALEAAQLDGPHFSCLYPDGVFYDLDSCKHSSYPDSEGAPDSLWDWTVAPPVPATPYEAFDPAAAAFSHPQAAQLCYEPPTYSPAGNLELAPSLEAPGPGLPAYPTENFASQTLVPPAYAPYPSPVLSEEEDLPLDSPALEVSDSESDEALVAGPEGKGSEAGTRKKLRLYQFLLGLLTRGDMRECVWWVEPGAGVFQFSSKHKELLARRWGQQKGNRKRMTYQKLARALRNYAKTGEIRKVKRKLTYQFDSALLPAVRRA
The next assay has as its target T5, SPIC (Homo sapiens, UniProt Q8N5J4 1-248).
T5 sequence: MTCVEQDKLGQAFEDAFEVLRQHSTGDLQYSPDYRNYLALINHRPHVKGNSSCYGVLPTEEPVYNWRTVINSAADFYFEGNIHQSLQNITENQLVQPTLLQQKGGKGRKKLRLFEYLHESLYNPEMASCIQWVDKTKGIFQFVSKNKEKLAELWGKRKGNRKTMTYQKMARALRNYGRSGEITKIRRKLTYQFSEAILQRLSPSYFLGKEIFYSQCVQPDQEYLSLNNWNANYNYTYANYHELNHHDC
In outline:
as §1

Another assay addresses ELF4 (Homo sapiens, UniProt Q99607 1-663). In outline:
as §1

A further assay has as its target T6, ELK4 (Homo sapiens, UniProt P28324-2 1-405).
T6 sequence: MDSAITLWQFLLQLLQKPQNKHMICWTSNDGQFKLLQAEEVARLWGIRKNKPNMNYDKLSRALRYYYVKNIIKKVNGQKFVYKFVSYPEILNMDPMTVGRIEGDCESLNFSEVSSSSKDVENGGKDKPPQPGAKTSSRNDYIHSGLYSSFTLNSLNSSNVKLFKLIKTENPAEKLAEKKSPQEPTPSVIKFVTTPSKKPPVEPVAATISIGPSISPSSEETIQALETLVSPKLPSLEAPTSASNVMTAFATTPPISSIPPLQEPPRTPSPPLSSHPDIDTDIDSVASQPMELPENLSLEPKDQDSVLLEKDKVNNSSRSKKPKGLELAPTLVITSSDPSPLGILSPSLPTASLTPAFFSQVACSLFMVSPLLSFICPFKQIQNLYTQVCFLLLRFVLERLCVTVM
In a few lines:
as §1

Another assay has as its target T7, ETV2 (Homo sapiens, UniProt O00321 1-342).
T7 sequence: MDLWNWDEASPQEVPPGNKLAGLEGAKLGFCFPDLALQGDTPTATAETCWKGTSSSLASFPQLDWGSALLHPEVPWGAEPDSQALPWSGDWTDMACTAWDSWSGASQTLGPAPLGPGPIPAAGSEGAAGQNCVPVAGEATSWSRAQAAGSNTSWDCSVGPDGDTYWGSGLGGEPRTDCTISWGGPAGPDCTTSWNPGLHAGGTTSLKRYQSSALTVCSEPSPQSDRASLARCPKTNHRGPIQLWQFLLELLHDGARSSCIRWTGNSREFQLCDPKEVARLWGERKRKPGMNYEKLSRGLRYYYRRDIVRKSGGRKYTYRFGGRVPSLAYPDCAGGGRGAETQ
In a few lines:
as §1

The next assay has as its target T8, ERF (Homo sapiens, UniProt P50548 1-548).
T8 sequence: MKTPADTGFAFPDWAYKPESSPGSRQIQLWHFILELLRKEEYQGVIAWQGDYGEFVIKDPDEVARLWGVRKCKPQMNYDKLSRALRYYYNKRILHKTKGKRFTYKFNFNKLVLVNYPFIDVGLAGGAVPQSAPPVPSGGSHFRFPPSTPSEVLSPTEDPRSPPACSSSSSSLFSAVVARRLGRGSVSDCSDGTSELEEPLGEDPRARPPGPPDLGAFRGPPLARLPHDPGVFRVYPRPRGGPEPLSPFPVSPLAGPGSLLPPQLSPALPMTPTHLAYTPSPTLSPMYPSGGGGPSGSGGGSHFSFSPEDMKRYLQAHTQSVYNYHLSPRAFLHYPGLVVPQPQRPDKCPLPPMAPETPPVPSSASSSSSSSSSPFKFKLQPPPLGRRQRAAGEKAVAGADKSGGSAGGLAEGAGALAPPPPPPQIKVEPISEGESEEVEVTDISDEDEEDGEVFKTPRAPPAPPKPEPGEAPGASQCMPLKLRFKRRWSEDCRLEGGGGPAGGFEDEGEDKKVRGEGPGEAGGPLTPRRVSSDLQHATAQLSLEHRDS
In outline: as §1

The next assay has as its target T9, ETV3L (Homo sapiens, UniProt Q6ZN32 1-361).
T9 sequence: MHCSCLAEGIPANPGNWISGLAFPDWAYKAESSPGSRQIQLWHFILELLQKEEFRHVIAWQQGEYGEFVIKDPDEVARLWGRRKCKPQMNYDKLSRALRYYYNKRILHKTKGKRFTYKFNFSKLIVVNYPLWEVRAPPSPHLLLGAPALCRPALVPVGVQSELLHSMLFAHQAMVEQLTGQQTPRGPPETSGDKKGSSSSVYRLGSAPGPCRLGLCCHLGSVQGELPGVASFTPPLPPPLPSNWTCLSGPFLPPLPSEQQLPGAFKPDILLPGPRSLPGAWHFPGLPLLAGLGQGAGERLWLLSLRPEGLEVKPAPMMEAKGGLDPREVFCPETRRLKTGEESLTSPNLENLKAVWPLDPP
In outline: as §1

For a further assay, the target named is T10, ETS2 (Homo sapiens, UniProt P15036 1-469).
T10 sequence: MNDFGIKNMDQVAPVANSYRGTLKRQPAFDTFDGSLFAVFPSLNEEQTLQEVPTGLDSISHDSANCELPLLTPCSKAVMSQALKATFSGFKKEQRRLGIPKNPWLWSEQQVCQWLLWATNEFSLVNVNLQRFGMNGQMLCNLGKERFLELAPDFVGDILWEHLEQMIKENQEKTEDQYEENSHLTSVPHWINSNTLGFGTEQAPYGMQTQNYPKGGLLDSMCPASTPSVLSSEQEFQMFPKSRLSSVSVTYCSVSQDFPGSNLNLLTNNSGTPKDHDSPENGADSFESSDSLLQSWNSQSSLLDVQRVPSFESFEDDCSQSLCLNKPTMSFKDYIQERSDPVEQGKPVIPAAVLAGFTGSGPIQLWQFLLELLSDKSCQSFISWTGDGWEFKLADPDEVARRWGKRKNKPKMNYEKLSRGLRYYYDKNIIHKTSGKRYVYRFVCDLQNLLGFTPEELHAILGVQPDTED
In a few lines: as §1

In the next assay the target is ETV6 (Homo sapiens, UniProt P41212 1-452). In outline:
as §1

Chain of ETV6 (P41212 whole entry): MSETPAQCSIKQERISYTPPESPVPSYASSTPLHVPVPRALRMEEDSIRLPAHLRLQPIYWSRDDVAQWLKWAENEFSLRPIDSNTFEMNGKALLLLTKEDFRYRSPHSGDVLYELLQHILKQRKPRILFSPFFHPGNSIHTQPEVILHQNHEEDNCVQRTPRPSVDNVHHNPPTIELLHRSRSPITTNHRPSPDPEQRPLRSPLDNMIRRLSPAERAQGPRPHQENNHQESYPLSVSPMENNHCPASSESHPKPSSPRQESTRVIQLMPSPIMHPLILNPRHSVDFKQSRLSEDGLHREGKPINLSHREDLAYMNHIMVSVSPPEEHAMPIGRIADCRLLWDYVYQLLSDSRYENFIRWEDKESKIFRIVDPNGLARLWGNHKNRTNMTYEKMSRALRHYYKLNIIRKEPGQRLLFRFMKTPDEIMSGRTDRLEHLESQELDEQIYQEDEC
Chain of ELF4 (Q99607 whole entry): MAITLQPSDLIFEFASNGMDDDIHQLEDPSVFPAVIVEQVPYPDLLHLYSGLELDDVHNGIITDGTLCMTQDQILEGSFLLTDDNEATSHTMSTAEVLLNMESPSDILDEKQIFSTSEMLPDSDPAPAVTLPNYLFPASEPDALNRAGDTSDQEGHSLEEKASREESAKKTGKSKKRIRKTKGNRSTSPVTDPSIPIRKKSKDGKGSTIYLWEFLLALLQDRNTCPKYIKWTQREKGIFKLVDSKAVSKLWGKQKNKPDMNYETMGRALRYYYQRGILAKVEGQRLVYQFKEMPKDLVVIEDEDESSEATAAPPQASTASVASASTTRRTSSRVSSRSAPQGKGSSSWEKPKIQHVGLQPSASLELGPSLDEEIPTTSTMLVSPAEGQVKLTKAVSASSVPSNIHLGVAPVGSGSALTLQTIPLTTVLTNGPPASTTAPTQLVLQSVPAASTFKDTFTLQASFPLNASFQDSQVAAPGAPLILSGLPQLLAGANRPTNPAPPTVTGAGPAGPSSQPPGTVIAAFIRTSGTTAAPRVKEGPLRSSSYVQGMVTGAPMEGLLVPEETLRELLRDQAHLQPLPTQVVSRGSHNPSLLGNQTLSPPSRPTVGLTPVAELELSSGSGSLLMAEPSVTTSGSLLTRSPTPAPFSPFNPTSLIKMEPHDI

As to GCTGCA, the binding signal is 1.09 fold enrichment (6-mer frequency, TF over GST control) with FLI1; 1.07 fold enrichment (6-mer frequency, TF over GST control) in the assay with ELK1; 1.05 fold enrichment (6-mer frequency, TF over GST control) with GABPA; 1.05 fold enrichment (6-mer frequency, TF over GST control) with ELF1; 1.08 fold enrichment (6-mer frequency, TF over GST control) with EHF; 1.07 fold enrichment (6-mer frequency, TF over GST control) in the assay with SPIB. In addition, the binding signal in the assay with SPIC is 1.09 fold enrichment (6-mer frequency, TF over GST control); with ELF4 it was 1.05 fold enrichment (6-mer frequency, TF over GST control); with ELK4, 1.08 fold enrichment (6-mer frequency, TF over GST control); with ETV2, 1.01 fold enrichment (6-mer frequency, TF over GST control); in the assay with ERF, 1.2 fold enrichment (6-mer frequency, TF over GST control); with ETV3L, 1.11 fold enrichment (6-mer frequency, TF over GST control). The binding signal with ETS2 was 1.07 fold enrichment (6-mer frequency, TF over GST control); with ETV6 it was 1 fold enrichment (6-mer frequency, TF over GST control).
